The values that follow come from PubChem BioAssay (NCATS).

A number with no mark means an inactive call. Records with an inconclusive call do not appear. Activity calls are given as the source filed them. Unless noted, calls come from the whole dose curve; as a rule, active = well fitted curve in either direction with a large enough effect (not every such curve was filed as active); inconclusive = small, poorly fitted or top-dose-only effect, or another doubt; inactive = flat fitted curve, though single readings scatter.

Assay [1] addresses Lysosomal acid glucosylceramidase (Homo sapiens) (UniProt P04062). As to the kind of experiment: Glucocerebrosidase-p2 (AID 348; in the data active = potency below about 10 µM; note: potency is the fitted concentration of half-maximal effect). To be noted: purified GBA, blue fluorogenic substrate, 40 min. The method in brief: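 Compounds titrated from 0.6 nM upwards against 0.2 nM enzyme in pH 5.9 citric acid/KH2PO4, taurocholate, tween-20; blue fluorogenic substrate 80 uM, 40 min room temperature, stopped and read Ex 365/Em 440 for AC50.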

Assay [2] can be described thus: AP1 Signaling Pathway (AID 357). Note: % is set by controls: 0 for no effect and ±100 for the full control effect. To be noted: ME-180 AP-1-bla reporter, EGF-induced, beta-lactamase ratio, 5 h; at 7.69 µM (top of the series) unless noted. The essentials:
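ME-180 cells with beta-lactamase reporter under AP-1 response element, stimulated with EC50 EGF; compounds tested in titration series, 5 h at 37 °C. CCF4 substrate added 2.5 h at room temperature; 460/530 nm emission ratio gave %activity and AC50.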

Assay [3] deals with Cytochrome P450 1A2 (Homo sapiens) (UniProt P05177). As to the kind of experiment: p450-cyp1a2 (AID 410; calls by dose curve; note: potency is the fitted concentration of half-maximal effect;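 for activity change, negative = inhibition: -100% = full effect of reference inhibitor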). The conditions noted are these: recombinant CYP1A2, luciferin-ME demethylation, luminescence; series mostly up to 57 µM. The method in brief: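 20nM CYP1A2 with 100uM Luciferin-ME (at Km) in 100mM KPO4; compound preincubated 10 min, NADPH regeneration added, 60 min at room temperature. Luciferin quantified by luminescence after detection reagent; normalized to 57 uM furafylline.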
Chain of Cytochrome P450 1A2 (Homo sapiens) (P05177 whole entry, looked up): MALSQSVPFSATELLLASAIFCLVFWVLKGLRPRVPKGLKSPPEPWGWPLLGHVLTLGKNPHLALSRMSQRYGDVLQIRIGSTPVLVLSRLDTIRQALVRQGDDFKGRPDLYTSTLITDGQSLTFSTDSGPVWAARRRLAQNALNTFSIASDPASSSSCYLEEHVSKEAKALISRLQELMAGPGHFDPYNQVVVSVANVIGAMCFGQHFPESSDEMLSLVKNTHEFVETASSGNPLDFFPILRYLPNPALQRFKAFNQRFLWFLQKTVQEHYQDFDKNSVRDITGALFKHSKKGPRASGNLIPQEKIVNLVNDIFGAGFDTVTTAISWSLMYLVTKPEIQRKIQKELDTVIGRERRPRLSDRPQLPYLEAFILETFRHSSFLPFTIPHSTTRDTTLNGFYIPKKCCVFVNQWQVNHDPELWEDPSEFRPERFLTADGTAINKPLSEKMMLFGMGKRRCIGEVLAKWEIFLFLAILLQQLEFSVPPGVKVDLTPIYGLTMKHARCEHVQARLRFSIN

Assay [4] concerns the target Glucocorticoid receptor (Homo sapiens) (UniProt P04150). The experiment in a line: GR-GFP Redistribution (AID 450;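 active = compounds whose dose series gives a full or clear partial fitted curve of increased nuclear translocation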; note: potency is the fitted concentration of half-maximal effect). The conditions noted are these: U2OS GR-GFP nuclear translocation, laser cytometry, 2 h.
For assay [5] the target is unchanged. The experiment in a line: GR-EFC Redistribution (AID 451; calls by dose curve; note: potency is the fitted concentration of half-maximal effect). The conditions noted are these: CHO-K1 GR-EFC translocation, beta-gal luminescence, 2 h. The method in brief: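 CHO-K1 cells stably expressing nuclear-localized β-gal enzyme acceptor and GR fused C-terminally to the enzyme donor fragment; ligand-driven nuclear translocation restores β-gal by complementation. Compounds titrated up to 46 uM final, 2 h at 37 °C; luminescence read.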

The target of assay [6] is Mitogen-activated protein kinase 10 (Mus musculus) (UniProt Q61831). The experiment in a line: JNK3 AlphaScreen Assay (AID 530).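 Note: kinase came from lysate of stimulated human HepG2 cells; signal reports phosphorylation of biotinylated GST-cJun 1-79 at Ser73 with 10 µM ATP; % is set by controls: 0 for no effect and ±100 for the full control effect.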 The conditions noted are these: JNK3 lysate, c-Jun phosphorylation; series mostly up to 57.1 µM. The method in brief:
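Inhibitors reduce antibody binding to phosphorylated biotin-cJun, lowering AlphaScreen luminescence. Lysates from HepG2 cells pre-activated by IL-1beta plus TNF-alpha supplied JNK3; compounds were titrated.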
In general terms: In Alpha technology, singlet oxygen from a donor bead excites a nearby acceptor bead.

Assay [7] deals with Cytochrome P450 3A4 (Homo sapiens) (UniProt P08684). The experiment in a line: qHTS Assay for Inhibitors and Substrates of Cytochrome P450 3A4 (AID 884; active = well fitted curve in the direction sought with a large enough effect; an effect the other way counts as inactive or inconclusive; note: potency is the fitted concentration of half-maximal effect; nearly all actives have a fitted effect of over 50% in size). The conditions noted are these: recombinant CYP3A4, Luciferin-PPXE luminescence; series mostly up to 57.1 µM. The method in brief: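 20 nM human CYP3A4 with 25 uM Luciferin-PPXE (at KM) in 200 mM KPO4, preincubated 10 min with compound; NADPH regeneration started a 60 min RT reaction. Luciferin detected by luminescence, normalized to 57 uM ketoconazole as full inhibition.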
Chain of Cytochrome P450 3A4 (Homo sapiens) (P08684 whole entry, looked up): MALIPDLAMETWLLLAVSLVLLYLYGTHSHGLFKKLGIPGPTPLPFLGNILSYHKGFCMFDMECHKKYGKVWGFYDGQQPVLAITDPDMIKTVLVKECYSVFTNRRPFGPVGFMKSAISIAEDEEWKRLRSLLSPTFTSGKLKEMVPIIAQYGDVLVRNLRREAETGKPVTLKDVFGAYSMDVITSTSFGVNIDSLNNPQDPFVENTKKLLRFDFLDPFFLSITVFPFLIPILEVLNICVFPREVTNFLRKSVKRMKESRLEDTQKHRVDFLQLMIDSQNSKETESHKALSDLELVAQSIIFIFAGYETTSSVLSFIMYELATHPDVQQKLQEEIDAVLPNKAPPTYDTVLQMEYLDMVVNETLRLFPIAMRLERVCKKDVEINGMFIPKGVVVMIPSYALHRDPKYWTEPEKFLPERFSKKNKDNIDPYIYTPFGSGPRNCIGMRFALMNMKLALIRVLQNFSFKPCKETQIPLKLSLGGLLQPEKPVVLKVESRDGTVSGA
In general terms: In qHTS, concentration-response curves come from the screen itself.

For assay [8] the target is unchanged. As to the kind of experiment: qHTS Assay for Activators of Cytochrome P450 3A4 (AID 885; active = well fitted curve in the direction sought with a large enough effect; an effect the other way counts as inactive or inconclusive; note: nearly all actives have a fitted effect of over 65% in size). To be noted: recombinant CYP3A4, Luciferin-PPXE luminescence, 60 min; series mostly up to 57.1 µM. The essentials:
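Signal was normalized against complete inhibition by 57 uM ketoconazole. The reaction used 20nM CYP3A4 with 25uM Luciferin-PPXE, 10-min compound preincubation and a 60-min NADPH-supported step at RT.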

The nature of assay [9]: Confirmation and Secondary Assay for Modulators of Hemoglobin Beta Chain Splicing at IVS2 654 locus (AID 910; active = well fitted curve in the direction sought with a large enough effect; an effect the other way counts as inactive or inconclusive;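 note: per-well total GFP intensity by laser scanning cytometry after 2-day treatment; % of control where 0% means no effect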). To be noted: HeLa EGFP-654 splicing reporter, GFP fluorescence, 48 h; series mostly up to 38.3 µM. The method in brief:
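HeLa cells stably carrying EGFP interrupted by mutant beta-globin IVS2-654 intron (CMV-driven) were treated with compound for 2 days at 37C; corrected splicing was scored as total peak GFP intensity per well (488 nm excitation, 500-520 nm emission).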

The nature of assay [10]: Confirmation and Secondary Assay for Modulators of Hemoglobin Beta Chain Splicing at IVS2 705 locus (AID 930; active = well fitted curve in the direction sought with a large enough effect; an effect the other way counts as inactive or inconclusive;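 note: HeLa cells stably expressing the EGFP-705 splicing reporter; % of control where 0% means no effect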). To be noted: HeLa EGFP-705 splicing reporter, GFP fluorescence, 48 h; series mostly up to 38.3 µM. The essentials: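 Assay measures total GFP intensity per well in HeLa EGFP-705 cells after 2 days with compound; mis-splicing normally truncates EGFP, so fluorescence indicates corrected splicing.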

Assay [11] addresses Ubiquitin carboxyl-terminal hydrolase 1 (Homo sapiens) (UniProt O94782). The experiment in a line: Inhibitors of USP1/UAF1: Pilot qHTS (AID 504865; active = well fitted curve in the direction sought with a large enough effect; an effect the other way counts as inactive or inconclusive;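 note: rhodamine fluorescence freed from ubiquitin-rhodamine substrate followed over time; top concentration of the series differs between compounds; % is set by controls: 0 for no effect and ±100 for the full control effect; nearly all actives have a fitted effect of over 35% in size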). The conditions noted are these: purified USP1/UAF1, Ub-rhodamine cleavage fluorescence; series mostly up to 54.9 µM. The essentials:
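Deubiquitinase activity followed as kinetic rhodamine fluorescence release from 150 nM Ub-Rho. 1 nM USP1/UAF1 with compound, after 15 min room-temperature preincubation, in HEPES pH 7.8 buffer containing TCEP, EDTA, BSA and Tween-20.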

A short description of assay [12]: Primary qHTS for small molecule stabilizers of the endoplasmic reticulum resident proteome: Secreted ER Calcium Modulated Protein (SERCaMP) assay (AID 1508630; active = well fitted curve in the direction sought with a large enough effect; an effect the other way counts as inactive or inconclusive; note: % is set by controls: 0 for no effect and ±100 for the full control effect). To be noted: SH-SY5Y GLuc-SERCaMP (Gaussia luciferase released on ER calcium loss) secretion, thapsigargin, luminescence; series mostly up to 38.4 µM. The method in brief: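 GLuc-SERCaMP-expressing SH-SY5Y cells, pretreated 16 h with compound, are challenged with thapsigargin to empty ER calcium stores; after 4 h, coelenterazine is added directly to the medium and luminescence is imaged.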

Assay [13] is described as follows: NFAT Signaling Pathway (AID 444).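 Note: carbachol stimulus at about its EC50 of 1 µM final; % is set by controls: 0 for no effect and ±100 for the full control effect.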 To be noted: Jurkat NFAT-bla M1, carbachol, beta-lactamase ratio, 5 h; at 7.69 µM (top of the series) unless noted. The essentials: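 Jurkat cells carrying an NFAT-driven β-lactamase reporter and co-transfected muscarinic M1 receptor were treated with compound plus carbachol (1 uM final, an EC50 level) for 5 h at 37 °C. CCF4 loading followed for 1 h at RT; 460/530 nm ratio gave %activity.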

Assay [14] can be described thus: Stat Signaling Pathway (AID 446). To be noted: ME-180 SIE beta-lactamase reporter, IL-6 stimulated, 5 h; at 7.69 µM (top of the series) unless noted. The essentials:
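Reporter line: ME-180 cervical carcinoma, SIE-beta-lactamase. Treatment: compound with 40 pM IL-6, 5 hrs, 37 C, in low-serum OPTI-MEM with 10 mM HEPES pH 7.3. Detection: 460/530 nm fluorescence.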

The target in assay [15] is 3',5'-cyclic-AMP phosphodiesterase 4B (Homo sapiens) (UniProt Q07343). As to the kind of experiment: qHTS Assay for Inhibitors of PDE-IV (AID 607; active = well fitted activation curve with a large enough effect in the main read-out, with a control signal flat, not every such curve was filed as active; note: % of control where 0% means no effect). The conditions noted are these: HEK293 ACTOne CNG channel cells, membrane potential fluorescence; series mostly up to 22.9 µM. The essentials:
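Cell-based read-out of cAMP via a modified cyclic nucleotide-gated channel and membrane potential dye (535/590 nm) in HEK293 cells expressing PDE4 endogenously. Compounds tested up to 22.9 uM final; 100 uM RO 20-1724 reference.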

A short description of assay [16]: qHTS Assay for Identification of Small Molecule Agonists for Hypoxia Response Element Signaling Pathway (AID 914; active = well fitted activation curve with a large enough effect in the signal ratio, with a control signal flat, not every such curve was filed as active; the % refers to the signal ratio; note: % of control where 0% means no effect). The conditions noted are these: ME-180 (cervical carcinoma) HRE-bla reporter, beta-lactamase ratio, CoCl2, 17 h; activation: active compounds read high. The essentials:
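Compounds in a titration series were added to ME-180 reporter cells alongside an EC50 level of CoCl2. After 17 hours, beta-lactamase activity was read as the 460nm/530nm emission ratio of CCF4, giving AC50 values.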

Assay [17] addresses Cytochrome P450 2D6 (Homo sapiens) (UniProt P10635). The experiment in a line: qHTS Assay for Inhibitors and Substrates of Cytochrome P450 2D6 (AID 891; active = well fitted curve in the direction sought with a large enough effect; an effect the other way counts as inactive or inconclusive; note: potency is the fitted concentration of half-maximal effect; nearly all actives have a fitted effect of over 60% in size). The conditions noted are these: recombinant CYP2D6, luciferin-ME EGE luminescence; series mostly up to 57.1 µM. The essentials: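 Human CYP2D6 (5 nM) with 30 uM Luciferin-ME EGE (at Km) in 100 mM KPO4, compound preincubated 10 min, then NADPH regeneration system for 60 min at room temperature. Luciferin read by luminescence; normalized to 1.43 uM quinidine.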

Chain of 3',5'-cyclic-AMP phosphodiesterase 4B (Homo sapiens) (Q07343 whole entry, looked up): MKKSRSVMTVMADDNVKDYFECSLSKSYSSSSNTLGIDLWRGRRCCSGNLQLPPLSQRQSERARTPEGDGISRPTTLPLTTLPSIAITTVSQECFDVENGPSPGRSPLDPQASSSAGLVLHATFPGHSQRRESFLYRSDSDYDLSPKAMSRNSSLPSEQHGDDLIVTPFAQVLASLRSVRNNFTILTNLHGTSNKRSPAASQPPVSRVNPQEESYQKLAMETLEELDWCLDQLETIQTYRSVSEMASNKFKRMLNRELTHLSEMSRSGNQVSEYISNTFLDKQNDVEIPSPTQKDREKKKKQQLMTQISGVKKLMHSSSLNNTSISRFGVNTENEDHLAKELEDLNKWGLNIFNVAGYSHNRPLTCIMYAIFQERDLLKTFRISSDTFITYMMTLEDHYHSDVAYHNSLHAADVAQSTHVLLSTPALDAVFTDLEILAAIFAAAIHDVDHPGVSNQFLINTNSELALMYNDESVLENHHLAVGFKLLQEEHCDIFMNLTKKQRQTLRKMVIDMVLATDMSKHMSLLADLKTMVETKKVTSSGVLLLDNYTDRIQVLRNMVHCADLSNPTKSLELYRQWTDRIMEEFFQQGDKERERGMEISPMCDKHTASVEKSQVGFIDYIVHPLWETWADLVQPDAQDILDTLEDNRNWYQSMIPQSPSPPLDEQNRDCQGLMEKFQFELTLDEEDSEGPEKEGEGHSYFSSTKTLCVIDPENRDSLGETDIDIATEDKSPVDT
Chain of Lysosomal acid glucosylceramidase (Homo sapiens) (P04062 whole entry, looked up): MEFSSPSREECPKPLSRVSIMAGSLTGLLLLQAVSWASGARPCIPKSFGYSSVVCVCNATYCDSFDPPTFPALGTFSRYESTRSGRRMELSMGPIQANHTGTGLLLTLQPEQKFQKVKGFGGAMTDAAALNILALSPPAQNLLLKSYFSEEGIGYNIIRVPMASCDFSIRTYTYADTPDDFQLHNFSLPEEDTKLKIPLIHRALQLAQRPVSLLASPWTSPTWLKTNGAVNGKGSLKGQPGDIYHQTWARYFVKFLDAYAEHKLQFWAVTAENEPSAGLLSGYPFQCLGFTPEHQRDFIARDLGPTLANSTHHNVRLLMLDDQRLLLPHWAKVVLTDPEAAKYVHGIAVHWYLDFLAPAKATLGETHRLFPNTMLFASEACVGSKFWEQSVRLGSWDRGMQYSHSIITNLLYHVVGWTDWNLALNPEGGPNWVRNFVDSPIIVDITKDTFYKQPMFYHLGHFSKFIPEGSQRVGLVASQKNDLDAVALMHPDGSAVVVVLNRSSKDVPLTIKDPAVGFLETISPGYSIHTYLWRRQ
Chain of Glucocorticoid receptor (Homo sapiens) (P04150 whole entry, looked up, the tested form may be a part): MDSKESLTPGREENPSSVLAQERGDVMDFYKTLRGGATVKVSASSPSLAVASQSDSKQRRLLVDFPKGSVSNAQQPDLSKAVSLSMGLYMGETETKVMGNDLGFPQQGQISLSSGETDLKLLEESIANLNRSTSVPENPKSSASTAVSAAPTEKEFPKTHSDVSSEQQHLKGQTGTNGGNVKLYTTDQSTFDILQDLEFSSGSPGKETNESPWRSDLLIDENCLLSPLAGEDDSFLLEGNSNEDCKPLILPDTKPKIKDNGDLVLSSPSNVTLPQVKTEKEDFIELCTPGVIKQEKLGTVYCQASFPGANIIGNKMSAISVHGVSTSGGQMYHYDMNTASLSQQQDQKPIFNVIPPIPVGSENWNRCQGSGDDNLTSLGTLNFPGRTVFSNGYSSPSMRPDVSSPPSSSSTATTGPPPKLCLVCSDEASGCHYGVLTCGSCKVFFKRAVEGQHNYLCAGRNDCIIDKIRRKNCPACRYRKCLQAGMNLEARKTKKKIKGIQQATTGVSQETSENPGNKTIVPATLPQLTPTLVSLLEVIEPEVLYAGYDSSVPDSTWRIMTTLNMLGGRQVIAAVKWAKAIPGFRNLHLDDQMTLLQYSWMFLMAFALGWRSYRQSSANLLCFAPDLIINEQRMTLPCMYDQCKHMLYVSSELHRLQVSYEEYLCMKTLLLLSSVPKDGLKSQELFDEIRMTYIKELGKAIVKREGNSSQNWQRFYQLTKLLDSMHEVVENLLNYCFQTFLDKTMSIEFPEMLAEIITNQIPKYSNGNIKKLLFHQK
Chain of Cytochrome P450 2D6 (Homo sapiens) (P10635 whole entry, looked up): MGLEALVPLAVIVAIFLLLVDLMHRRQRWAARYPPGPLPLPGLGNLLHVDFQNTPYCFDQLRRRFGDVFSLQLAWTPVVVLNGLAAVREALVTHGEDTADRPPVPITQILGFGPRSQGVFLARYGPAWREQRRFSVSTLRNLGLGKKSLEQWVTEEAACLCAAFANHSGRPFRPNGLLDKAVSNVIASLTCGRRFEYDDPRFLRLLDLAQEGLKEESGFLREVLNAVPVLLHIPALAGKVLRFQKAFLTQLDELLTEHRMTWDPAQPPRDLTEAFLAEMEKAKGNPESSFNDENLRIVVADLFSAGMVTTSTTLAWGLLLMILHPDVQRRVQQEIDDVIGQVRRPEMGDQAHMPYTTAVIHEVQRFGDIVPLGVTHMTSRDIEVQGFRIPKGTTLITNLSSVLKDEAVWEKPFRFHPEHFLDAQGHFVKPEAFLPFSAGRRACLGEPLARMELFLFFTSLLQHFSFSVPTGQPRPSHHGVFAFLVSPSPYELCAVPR
Chain of Ubiquitin carboxyl-terminal hydrolase 1 (Homo sapiens) (O94782 whole entry, looked up): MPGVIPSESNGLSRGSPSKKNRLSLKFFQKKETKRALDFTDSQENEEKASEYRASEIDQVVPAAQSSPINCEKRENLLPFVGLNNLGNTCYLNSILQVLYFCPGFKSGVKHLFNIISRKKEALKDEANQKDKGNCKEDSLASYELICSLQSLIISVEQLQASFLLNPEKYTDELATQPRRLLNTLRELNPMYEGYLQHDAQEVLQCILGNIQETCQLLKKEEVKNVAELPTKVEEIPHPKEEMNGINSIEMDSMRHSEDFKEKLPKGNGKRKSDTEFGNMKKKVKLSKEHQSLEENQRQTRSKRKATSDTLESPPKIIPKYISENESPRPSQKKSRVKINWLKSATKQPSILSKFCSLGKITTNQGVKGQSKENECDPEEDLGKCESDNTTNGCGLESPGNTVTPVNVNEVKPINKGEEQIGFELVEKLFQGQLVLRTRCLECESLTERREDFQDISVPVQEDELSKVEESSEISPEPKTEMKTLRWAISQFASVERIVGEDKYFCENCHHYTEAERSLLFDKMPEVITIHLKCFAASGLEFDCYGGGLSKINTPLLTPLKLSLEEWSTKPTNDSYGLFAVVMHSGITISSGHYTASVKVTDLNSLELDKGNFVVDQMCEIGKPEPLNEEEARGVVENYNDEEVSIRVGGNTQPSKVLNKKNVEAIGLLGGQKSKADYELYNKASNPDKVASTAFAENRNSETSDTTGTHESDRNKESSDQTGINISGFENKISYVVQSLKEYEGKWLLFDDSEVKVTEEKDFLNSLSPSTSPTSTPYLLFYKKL

Turning to `Cc1cnc(CNc2nc(-c3ccc4c(c3)OCO4)nc3ccccc23)cn1`, the Potency was more than 11.4 µM in [1]; 2 µM (active) in [3]; more than 46 µM in assay [4]; more than 46 µM in assay [5]; 0.794 µM (active) in assay [7]. Further, the activity change, negative = inhibition in assay [2] is -3.88%. The Potency entry in [6], in assay [8], in assay [9] and in assay [11] was “inactive” in each case. In addition, the compound was classed as inactive in assay [10] and in [12].

With `COc1ncc2nc(-c3ccc(F)cc3)c(=O)n(C[C@H]3CCCO3)c2n1`, the Potency was more than 11.4 µM in [1], more than 9.22 µM in assay [4] and more than 46 µM in assay [5]. For the same compound, the activity change, negative = inhibition is 3.08% in [2] and -6.14% in [13]. The activity, negative = inhibition in [14] was -1.31%. Moreover, the Potency entry in assay [6] and in assay [15] was “inactive” in each case. For the same compound, in [12], the result was inactive.

On to `COc1ncc2nc(C)c(=O)n(C[C@H]3CCCO3)c2n1`, for which the figures for the Potency in assay [1], in assay [4] and in assay [5] were more than 11.4 µM, more than 9.22 µM and more than 46 µM, respectively. In addition, the activity change, negative = inhibition in [2] is -6.08%; in [13], -9.08%. In addition, the activity, negative = inhibition in assay [14] is -2.46%. In addition, the Potency result in assay [6] and in assay [15] was “inactive” in each case. Besides, the result in [12] was inactive.

With `N#Cc1cccc(NC(=O)N2CCCC3(CCN(C(=O)c4csnn4)CC3)C2)c1`, the figures for the Potency in assay [1] and in [5] were more than 11.4 µM and more than 46 µM, respectively. Also, the activity change, negative = inhibition in assay [2] is 6.7%. Moreover, the Potency entry in assay [3], in assay [6], in assay [15] and in [8] was “inactive” in each case. The activity, negative = inhibition in assay [14] was -0.264%. For the same compound, the activation in assay [16] is -5.53%. In addition, the result in assay [12] was inactive.

For the compound `COc1cccc(Cn2c(=O)c(-c3cc(F)cc(F)c3)nc3cnc(OC)nc32)c1`, the Potency in [1] is more than 11.4 µM; in [4] it was more than 9.22 µM; in assay [5], more than 46 µM. Also, the activity change, negative = inhibition in assay [2] is -16.9%; in assay [13], -18.1%. Besides, the activity, negative = inhibition in [14] was -4.81%. In addition, the Potency entry in assay [6] and in assay [15] was “inactive” in each case. The outcome in assay [12] was inactive.

Regarding `COc1ccc(Oc2ncc3nc(C)c(=O)n(CCc4ccccc4)c3n2)cc1`, the Potency is more than 11.4 µM in assay [1], more than 9.22 µM in assay [4] and more than 46 µM in assay [5]. Further, the activity change, negative = inhibition was 18.2% in [2] and 0.509% in [13]. Also, the activity, negative = inhibition in [14] is 2.93%. In [6], the Potency entry is “inactive”. Further, the outcome in assay [12] was inactive.

Regarding `O=C(c1cnccn1)N1CCC2(CC1)CN(Cc1cc(C(F)(F)F)cc(C(F)(F)F)c1)C2`, the Potency in [1] was more than 11.4 µM; in [5], more than 46 µM; in assay [17], 0.398 µM (active). For the same compound, in assay [2], the activity change, negative = inhibition is -17.8%. For the same compound, the Potency result in assay [3], in assay [6] and in [15] was “inactive” throughout. Moreover, in assay [14], the activity, negative = inhibition is -1.36%. For the same compound, the result in assay [12] was inactive.
